Bioassay records deposited in PubChem by The Scripps Research Institute Molecular Screening Center.
LRH-1 inv ag: inverse agonists of human LRH-1 (NR5A2). inhibition, % at 3.6 µM. O00482. HEK293T StAR-luciferase reporter, LRH-1 transfected, 24 h. 360,000 compounds, 0.13% hits;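 active = inhibition above the mean inhibition of all tested compounds plus 3 SD, cut at about 73% in these data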;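 also: 0% = DMSO wells and 100% = reporter-only cells lacking LRH-1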
GalR3 antagonist: antagonists of human GalR3. HEK293 GalR3-CNG cAMP membrane potential fluorescence; galR3 body fused to GalR1 C-terminus. O60755. AID 651719. inhibition, % at 3 µM. 360,000 compounds, 0.44% hits;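 active = inhibition above the screen-wide average plus 3 SD, cut at about 13% in these data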;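 also: forskolin and galanin both at EC90 stimulate the cells; cAMP rise reported by CNG channel membrane potential dye signal; 0% = forskolin plus galanin with DMSO and 100% = forskolin alone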
NCOA1 inh: human NCOA1 inhibition | Q15788 | 360,000 compounds, 0.12% hits | HEK293 GAL4-SRC1 luciferase reporter, luminescence | inhibition, % at 3.6 µM | AID 588354;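 active = inhibition above the campaign mean plus 3 SD, with each screening campaign given its own cutoff, cut at about 60% in these data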;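 also: 0% = DMSO treated cells and 100% = gossypol at 36 µM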
NCOA2 inhibitor: human SRC2 (NCOA2) inhibition. HEK293 GAL4-SRC2 luciferase reporter, luminescence. inhibition, % at 9 µM. 370,000 compounds, 0.17% hits;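 active = inhibition above the mean inhibition of all tested compounds plus 3 SD, set per campaign, cut at about 52% in these data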;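 also: 0% = DMSO treated cells and 100% = cells given Gossypol at 36 µM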
NR2F2 inh: NR2F2 (human) inhibition, primary screen. AID 686940. inhibition, % at 8.6 µM. HEK293T NGFI-A luciferase reporter, luminescence. 370,000 compounds, 0.7% hits;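 active = inhibition above a per-plate cutoff, mean inhibition of test wells between control levels plus 3 SD, cut at about 38% in these data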;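 also: cells cotransfected with COUP-TFII expression vector driving the NGFI-A reporter; 0% = median of COUP-TF2 test wells and 100% = reporter-only cells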
SRC3 inh: inhibits human SRC3 coactivator; HEK293 GAL4-SRC3 luciferase reporter, luminescence; inhibition, % at 3.6 µM; 360,000 compounds, 0.17% hits;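 active = inhibition above a per-campaign cutoff, the mean of all compounds plus 3 SD, cut at about 60% in these data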;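 also: 0% = DMSO-treated cells and 100% = gossypol-treated cells at 36 µM; higher means less SRC3-driven luciferase light from the GAL4 reporter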
VP16 Luc counter: counter-screen for COUP-TFII antagonists: inhibitors of VP16 | shares compounds with NR2F2 inh | HEK293 Gal4-VP16 luciferase reporter, luminescence | 2,500 compounds, 25% hits | inhibition, % at 8.5 µM; in the data active = inhibition above about 13%
COUP-TFII conf: confirmation of human COUP-TFII (NR2F2) inhibitors; shares compounds with NR2F2 inh; HEK293 NGFI-A luciferase reporter, luminescence; inhibition, % at 8.5 µM; 2,500 compounds, 45% hits; AID 687008;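 active = mean inhibition over three repeats above a set limit taken from the earlier primary screen, cut at about 38% in these data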;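 also: 100% = cells given the luciferase reporter alone without the COUP-TF2 vector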
Starred values were filed as active, the others as inactive. This is a sample that favours compounds with a hit; in the whole collection about 1.1% have one here.

What do the screens show for `COC(=O)[C@]12C[C@H](CC(=O)N3CCSCC3)C(=O)N(Cc3ccccc3)C1=C[C@H](COCc1ccccc1)O[C@@H]2C`?
NCOA2 inhibitor: -6; NR2F2 inh: 0

Results for Cn1cc(S(=O)(=O)N2CCc3ccccc32)cc1C(=O)NC(C)(C)C ?
LRH-1 inv ag: 31; NCOA1 inh: 17; NCOA2 inhibitor: 20; NR2F2 inh: 59*; SRC3 inh: 20; VP16 Luc counter: 5; COUP-TFII conf: 45*

Results for O=C(/C=C/Nc1ccccc1Br)c1ccccn1 ?
LRH-1 inv ag: 42; GalR3 antagonist: -3; NCOA1 inh: 43; NCOA2 inhibitor: 81*; NR2F2 inh: 68*; SRC3 inh: 59; VP16 Luc counter: 61*; COUP-TFII conf: 80*

How did O=C(O)c1ccc(N/N=C/c2ccc3nccnc3c2)cc1 do in these assays?
LRH-1 inv ag: 41; GalR3 antagonist: 3; NCOA1 inh: 37; NCOA2 inhibitor: 68*; NR2F2 inh: 67*; SRC3 inh: 62*; VP16 Luc counter: 17*; COUP-TFII conf: 59*

How did COc1cc2c(cc1OC)C(c1ccc3c(c1)Cc1ccccc1-3)OC(=O)C2 (stereo not drawn) do in these assays?
LRH-1 inv ag: -43; GalR3 antagonist: -6; NCOA1 inh: -4; NCOA2 inhibitor: 5; NR2F2 inh: -1; SRC3 inh: -15

How did CN=c1scc(-c2cccs2)n1/N=C/c1ccccc1O do in these assays?
LRH-1 inv ag: 98*; GalR3 antagonist: -7; NCOA1 inh: 92*; NCOA2 inhibitor: 88*; NR2F2 inh: 94*; SRC3 inh: 93*; VP16 Luc counter: 88*; COUP-TFII conf: 108*

What do the screens show for `CCN(CC)S(=O)(=O)c1ccc(/C=C/C(=O)Nc2ccc(F)c(F)c2F)cc1`?
LRH-1 inv ag: 38; GalR3 antagonist: -2; NCOA1 inh: 36; NCOA2 inhibitor: 8; NR2F2 inh: 63*; SRC3 inh: 39; VP16 Luc counter: -18; COUP-TFII conf: 47*

How did CCCCNC(=O)C[C@H]1C[C@@]2(C(=O)OC)C(=C[C@H](C(C)C)O[C@@H]2C2CC2)N(Cc2ccc3c(c2)OCO3)C1=O do in these assays?
NCOA2 inhibitor: -9; NR2F2 inh: 2

How did COc1ccc(C(=O)CC(=O)c2ccc(C(C)(C)C)cc2)cc1 do in these assays?
LRH-1 inv ag: -18; NCOA1 inh: -8; NCOA2 inhibitor: -13; NR2F2 inh: 18; SRC3 inh: -13

What do the screens show for `COc1cccc(CNc2nc(NCC3CC3)nc3ccsc23)c1OC`?
LRH-1 inv ag: 34; GalR3 antagonist: -3; NCOA1 inh: 6; NCOA2 inhibitor: 41; NR2F2 inh: 59*; SRC3 inh: 21; VP16 Luc counter: -3; COUP-TFII conf: 19

How did Cc1sc2ncnc(N3CCN(c4ncccn4)CC3)c2c1C do in these assays?
LRH-1 inv ag: 1; GalR3 antagonist: 1; NCOA1 inh: -3; NCOA2 inhibitor: 6; NR2F2 inh: -4; SRC3 inh: 11

What do the screens show for `Nc1ncnc2c1ncn2C1OC(CO)C2OC21` (stereo not drawn)?
LRH-1 inv ag: 14; GalR3 antagonist: -5; NCOA1 inh: 13; NCOA2 inhibitor: -13; NR2F2 inh: 3; SRC3 inh: -14

How did O=C(Nc1nc2ccccc2[nH]1)c1ccccc1F do in these assays?
LRH-1 inv ag: 44; GalR3 antagonist: -5; NCOA1 inh: 50; NCOA2 inhibitor: 65*; NR2F2 inh: 62*; SRC3 inh: 64*; VP16 Luc counter: 33*; COUP-TFII conf: 48*

How did CCOC(=O)C1CCN(c2cc(C)nc3ccc(OC)cc23)CC1 do in these assays?
LRH-1 inv ag: 18; GalR3 antagonist: -8; NCOA1 inh: 5; NCOA2 inhibitor: 23; NR2F2 inh: 42*; SRC3 inh: 27; VP16 Luc counter: 2; COUP-TFII conf: 7

What do the screens show for `CC(OC(=O)c1cccc(S(=O)(=O)N2CCCC2)c1)C(=O)NC1CCCCC1C` (stereo not drawn)?
LRH-1 inv ag: -1; GalR3 antagonist: -1; NCOA1 inh: -1; NCOA2 inhibitor: -20; NR2F2 inh: 7; SRC3 inh: 1

How did COc1ccc2sc(N(CCCN(C)C)C(=O)c3nc4ccccc4s3)nc2c1 do in these assays?
LRH-1 inv ag: -10; GalR3 antagonist: -5; NCOA1 inh: -29; NCOA2 inhibitor: -19; NR2F2 inh: -9; SRC3 inh: -36

Results for COc1cc(C(=O)NCc2ccc(S(N)(=O)=O)cc2)ccc1OCC(=O)Nc1cccc(C(F)(F)F)c1 ?
LRH-1 inv ag: 13; GalR3 antagonist: -3; NCOA1 inh: -18; NCOA2 inhibitor: -5; NR2F2 inh: 0; SRC3 inh: -4

What do the screens show for `CCCCC(=O)NC(c1ccc(N(C)C)cc1)c1ccc2cccnc2c1O` (stereo not drawn)?
LRH-1 inv ag: 13; GalR3 antagonist: -4; NCOA1 inh: 46; NCOA2 inhibitor: 3; NR2F2 inh: -31; SRC3 inh: 44

What do the screens show for `CC(C)COc1ccc(C/C(N)=N/n2cnnc2)cc1`?
LRH-1 inv ag: 8; GalR3 antagonist: 1; NCOA1 inh: -41; NCOA2 inhibitor: 35; NR2F2 inh: 39*; SRC3 inh: 22; VP16 Luc counter: 3; COUP-TFII conf: 18

What do the screens show for `Nc1c(Cl)ncnc1NCCc1ccc(O)cc1`?
LRH-1 inv ag: 21; GalR3 antagonist: -6; NCOA1 inh: 27; NCOA2 inhibitor: 22; NR2F2 inh: 47*; SRC3 inh: 14; VP16 Luc counter: 6; COUP-TFII conf: 32

Results for COCCC(=O)Nc1ccc2c(c1)CN(C(=O)CSC)CC2 ?
LRH-1 inv ag: 6; GalR3 antagonist: 4; NCOA1 inh: -4; NCOA2 inhibitor: 11; NR2F2 inh: -16; SRC3 inh: 18

How did COCCn1c(C)cc(C(=O)CSc2nc3ccccc3s2)c1C do in these assays?
LRH-1 inv ag: 2; GalR3 antagonist: -10; NCOA1 inh: 25; NCOA2 inhibitor: 9; NR2F2 inh: 50*; SRC3 inh: 29; VP16 Luc counter: -57; COUP-TFII conf: 31
